# Measured values: PubChem BioAssay (NCATS)
# Values without a mark were called inactive. Activity calls are given as the source filed them. Calls follow the shape of the dose curve; as a rule, active = well fitted curve in the direction sought with a large enough effect (not every such curve was filed as active); inconclusive = small, poorly fitted or top-dose-only effect, or effect the other way, or another doubt; inactive = no such curve, though single readings can be large or run the other way.
# Target: Pyruvate kinase PKM (Homo sapiens) (UniProt P14618)
# Sequence (P14618 whole entry, looked up): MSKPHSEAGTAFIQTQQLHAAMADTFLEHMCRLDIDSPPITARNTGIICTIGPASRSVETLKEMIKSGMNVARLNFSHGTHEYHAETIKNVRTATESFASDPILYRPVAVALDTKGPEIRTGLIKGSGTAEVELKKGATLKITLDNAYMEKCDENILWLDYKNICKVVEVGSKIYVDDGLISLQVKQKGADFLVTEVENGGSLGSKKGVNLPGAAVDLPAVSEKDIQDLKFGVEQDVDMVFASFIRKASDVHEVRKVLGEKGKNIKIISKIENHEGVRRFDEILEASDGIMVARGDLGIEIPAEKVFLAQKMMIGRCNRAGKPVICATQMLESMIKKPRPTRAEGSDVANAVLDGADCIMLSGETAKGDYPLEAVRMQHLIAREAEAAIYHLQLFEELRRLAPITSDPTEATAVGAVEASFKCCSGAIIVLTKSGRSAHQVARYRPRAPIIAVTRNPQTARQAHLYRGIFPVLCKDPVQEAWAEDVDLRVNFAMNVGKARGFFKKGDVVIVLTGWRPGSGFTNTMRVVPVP
# Assay: qHTS Assay for Activators of Human Muscle Pyruvate Kinase (AID 954);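 also: 0% = uninhibited enzyme and -100% = no enzyme or full thiadiazolimine inhibition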
# Conditions: purified human muscle pyruvate kinase, luciferase-coupled luminescence, 1 h; series mostly up to 57.5 µM; activity change, negative = inhibition: at the top concentration
# Procedure, shortened: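 Human PKM2 activity is measured as ATP generation, detected by luciferase-coupled luminescence. The enzyme (0.1 nM) acts on 0.5 mM PEP and 0.1 mM ADP for 1 h at ambient temperature; data are normalized to uninhibited and full-inhibition wells.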
Structure (SMILES),"activity change, negative = inhibition [%]",outcome
COc1ccc(/C=C/C(=O)Nc2ccccc2C(=O)O)cc1OC,-83.5,
N#C/C(=C\c1ccc(O)c(O)c1)C(=O)NCCCc1ccccc1,-11.3,
COC(=O)c1c(C)[nH]c(C)c1C(=O)c1ccccc1Cc1ccccc1,-11.8,
NC(N)=NC(=O)c1nc(Cl)c(N2CCCCCC2)nc1N,-28.4,
CN1CCc2cc(NC(=O)Nc3cccnc3)ccc21,-33.9,
O=C(Nc1cccc(C(=O)Nc2ccc(S(=O)(=O)O)c3cc(S(=O)(=O)O)cc(S(=O)(=O)O)c23)c1)Nc1cccc(C(=O)Nc2ccc(S(=O)(=O)O)c3cc(S(=O)(=O)O)cc(S(=O)(=O)O)c23)c1,-68.6,
O=C(Nc1ccccc1)c1cc([N+](=O)[O-])ccc1Cl,-41.8,
NO,3.01,
COc1cc(OC)c(/C=C2/C(=O)Nc3ccccc32)c(OC)c1,-17.8,
O=S(=O)(c1cccc2c(I)cccc12)N1CCCNCC1,-6.71,
COc1cccc(C(=O)NCCN2CCN(c3ccc(Cl)cc3)CC2)c1,-19.4,
CN(C)c1nc(N)c(C(=O)N=C(N)N)nc1Cl,-13.9,
O=C(O)CC[C@@H](C(=O)O)N1C(=O)c2ccccc2C1=O,-4.9,
N#C/C(=C\c1ccc(O)c(O)c1)C(=O)NCc1ccccc1,-36.7,
Cc1ccc(O)c(N=Nc2ccccc2)n1,-113,
CC1(C)CCC=[N+]1[O-],-8.34,

Structure (SMILES),"activity change, negative = inhibition [%]",outcome
O=c1[nH]c2cc([N+](=O)[O-])c([N+](=O)[O-])cc2[nH]c1=O,-17.3,
NCCSSCCN,-27.5,
CCCN(CC1CC1)c1nc(C)nc(Nc2c(Cl)cc(Cl)cc2Cl)c1Cl,-4.97,
Clc1ccc(N2CCN(Cc3c[nH]c4ncccc34)CC2)cc1,22.9,
c1cnc2c(c1)ccc1cccnc12,-11.3,
NC[C@@H]1O[C@H](C23CC4CC(CC(C4)C2)C3)Cc2c1ccc(O)c2O,-7,
CNCC[C@H](Oc1ccc(C(F)(F)F)cc1)c1ccccc1,,inactive
COc1ccccc1CNCCCCCCNCCCCCCCCNCCCCCCNCc1ccccc1OC,-24.8,
Cc1cc(NC(=O)Nc2ccc3c(ccn3C)c2)sn1,-50.7,
CN=c1nc(-c2ccccc2)n(-c2ccccc2)s1,-89.5,
C=C[C@H]1CN2CC[C@@H]1C[C@@H]2[C@@H](O)c1ccnc2ccc(OC)cc12,,inactive
N.N.O=C(O)C1(C(=O)O)CCC1.[Pt],3.28,
CCCn1c(=O)c2[nH]c(-c3ccc(OCC(=O)NCCN)cc3)nc2n(CCC)c1=O,2.25,
CN1CCc2ccccc2Cc2[nH]c3ccccc3c2CC1,-13.9,
O=C(O)c1cc(=O)c2c(Cl)cc(Cl)cc2[nH]1,-19.1,
C[N+](C)(CCCCCC[N+](C)(C)CCCN1C(=O)c2cccc3cccc(c23)C1=O)CCCN1C(=O)c2cccc3cccc(c23)C1=O,-24.4,
